Unmarked numbers belong to inactive results.

The test is described as follows: MM1S myeloma cell viability, profiling panel, resazurin fluorescence, basal, 24 h, PK04 Diversity Set (AID 1174).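 Further: MM1S multiple myeloma cell line; test concentration not given here.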 As to conditions: higher = more signal, called active from +8 up or from −8 down. (The colour change of resazurin is a common sign of viable cells or microbes.)
For `CC(=O)NCCCC[C@@H]1NC(=O)[C@@H]2C[C@H](C(=O)NCCCCCNC(=O)CS)[C@H](c3cccc(OCCO)c3)N2C1=O`, the z-score was 1.37.
Take `COc1ccccc1CN1C(=O)c2ccccc2[C@@]2(Cc3ccccc3N(CC(C)C)C2=O)[C@@H]1c1ccc(CO)cc1`: the z-score is -0.681.
The value for `CC(CO)N1C(=O)[C@@H]2C3C(=O)OCCC/C=C\[C@H]3OC23C=CCN(C(C)(C)C)C(=O)[C@@H]13` (stereo partly specified) was -0.261; that for `CC1(C)[C@@H]2CC(C(O)C3C=CC4C(=O)N(Cc5ccccc5)C(=O)C4N3n3cnnc3)=C[C@H]1C2` (stereo partly specified) was -0.12; that for `O=C1C[C@@](C(=O)NC2CC2)(c2ccc([N+](=O)[O-])cc2)[C@@H](c2ccc(CO)cc2I)N1C1CCCCC1` was -0.191.
As to `NC(=O)NCC#Cc1ccc2c(c1)[C@]1(C(=O)N2)[C@H](C(=O)Nc2nc3ccccc3s2)[C@H]2C(=O)O[C@H](c3ccccc3)[C@H](c3ccccc3)N2[C@@H]1c1ccccc1OCCO`, the z-score is -0.784.
The value for `O=C1c2ccccc2[C@](Cc2ccccc2I)(C(=O)NCC(F)(F)F)[C@H](c2ccc(CO)cc2)N1Cc1ccccc1Cl` was 0.519; that for `CCC[C@@H]1C[C@@]1(CCC)[C@@H](NS(=O)(=O)c1cccc2cccnc12)c1ccc(Cl)cc1` was -0.151; that for `CCCC[C@@H]1C[C@H]1[C@@H](NC(=O)c1ccco1)c1ccc(-c2ccccc2)cc1` was -1.52.
With `Cc1ccc(S[C@]2(C(=O)NCCCN(C)C)CC(=O)N(Cc3cc(C(F)(F)F)cc(C(F)(F)F)c3)[C@@H]2c2ccc(CO)cc2)cc1`, the z-score was -0.522.
The value for `C=C[C@@H](COC(=O)OC(C)(C)C)N(Cc1ccc(OC)cc1)S(=O)(=O)c1ccc(Br)cc1` was 0.67; that for `COCCOC(=O)N1C(=O)[C@@]2(c3cc(C#CCC(C(=O)OC)C(=O)OC)ccc31)[C@H](C(=O)N1CCN(c3ncccn3)CC1)[C@H]1C(=O)O[C@H](c3ccccc3)[C@H](c3ccccc3)N1[C@@H]2c1ccccc1OCCO` was -0.0626; that for `CN1C(=O)C2C=CC(C(O)c3ccccc3)N(N(c3ccccc3)c3ccccc3)C2C1=O` (stereo unspecified) was -0.728.
The value for `COc1ccc([Si](C)(C)[C@H]2[C@H](CC(=O)N3Cc4ccccc4C[C@H]3CO)O[C@@]3(C(=O)N(Cc4cccc(N5CCC5=O)c4)c4ccccc43)[C@@H]2C)cc1` was -2.31; that for `C=CCC(OC(C)=O)[C@@H]1[C@@H](N(Cc2ccc(-c3cccc(C(F)(F)F)c3)o2)C(=O)c2ccc(C)cc2)c2cc(OCCCO)ccc2N1C(=O)Cc1ccc2ccccc2c1` (stereo partly specified) was 0.837; that for `Oc1ccc2cc[n+](Cc3sc4ccccc4c3Cl)cc2c1` was -1.42.
The value for `COC(=O)C(CC#Cc1ccc2c(c1)[C@]1(C(=O)N2)[C@H](c2ccc(OCCO)cc2)N2[C@H](c3ccccc3)[C@H](c3ccccc3)OC(=O)[C@H]2[C@@H]1C(=O)N1CCc2cc(OC)c(OC)cc2C1)C(=O)OC` was 0.164; that for `COc1ccc(CCNC(=O)[C@@]2(Sc3ccc(C)cc3)CC(=O)N(C(C)C)[C@@H]2c2ccc(CO)cc2I)cc1` was -1.63; that for `CN(C)CCCC[C@@H]1NC(=O)[C@@H]2C[C@H](C(=O)NCCCCCCN)[C@H](c3cccc(OCCO)c3)N2C1=O` was 0.124.
In the case of `C=CCN1C(=O)[C@]2(O[C@H](CCn3cc([C@H](O)c4ccccc4)nn3)[C@@H]([Si](C)(C)c3ccc(OC)cc3)[C@@H]2C)c2ccccc21`, the z-score is -1.68.
The value for `COC(=O)C(CC#Cc1ccc2c(c1)[C@]1(C(=O)N2)[C@H](C(=O)Nc2nc3ccccc3s2)[C@H]2C(=O)O[C@H](c3ccccc3)[C@H](c3ccccc3)N2[C@@H]1c1ccc(O)cc1)C(=O)OC` was 0.792; that for `COc1cc2c(cc1O)C(c1cccs1)N(C)CC2` (stereo unspecified) was -1.55.
Under `C=CC[C@]1(C(=O)NCc2ccccc2)N=C(c2ccc(OCCCO)cc2)O[C@H]1c1ccccc1N=[N+]=[N-]` stands -1.93; under `O=C(c1ccccc1)N1Cc2ccccc2C[C@@]2(COC(c3ccc(OCCCO)cc3)=N2)C1=O`, 0.26; under `C=C[C@H](C)[C@@H](OC(=O)Nc1ccc(OC)cc1)c1ccc(O)c2ccccc12`, -4.56.
Under `CCC(CC)C(O)C1C=CC2C(=O)NC(=O)C2N1Nc1ccc(Cl)cc1Cl` (stereo unspecified) stands -1.46.

The record behind these values is PubChem BioAssay.
